How the values were obtained:
[1] = molecular target: T1, ETS1 (UniProt P14921); experiment: ETS1 binding intensity (PBM fluorescence), ETS1 alone (arbitrary fluorescence units); higher = stronger binding; conditions: ETS1 concentration 1 nM; RUNX1 concentration 0 nM
T1 sequence: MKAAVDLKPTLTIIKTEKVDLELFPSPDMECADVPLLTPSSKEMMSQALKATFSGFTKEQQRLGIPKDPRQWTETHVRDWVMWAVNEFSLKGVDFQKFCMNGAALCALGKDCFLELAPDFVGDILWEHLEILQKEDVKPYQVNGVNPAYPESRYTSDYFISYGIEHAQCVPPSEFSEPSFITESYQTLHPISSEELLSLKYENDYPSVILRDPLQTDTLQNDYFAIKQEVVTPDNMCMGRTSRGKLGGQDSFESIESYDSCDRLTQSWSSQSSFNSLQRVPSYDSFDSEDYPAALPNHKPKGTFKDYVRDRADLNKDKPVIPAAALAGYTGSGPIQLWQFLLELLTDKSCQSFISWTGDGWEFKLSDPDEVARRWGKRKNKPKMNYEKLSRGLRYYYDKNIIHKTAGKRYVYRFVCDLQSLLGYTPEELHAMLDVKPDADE

[2] = molecular target: T1, ETS1; experiment: ETS1 binding intensity (PBM fluorescence) in presence of RUNX1, normalised to ETS1-only experiment (arbitrary fluorescence units); higher = stronger binding; conditions: ETS1 concentration 1 nM; RUNX1 concentration 25 nM
[3] = molecular target: RUNX1 (UniProt Q01196); experiment: RUNX1 binding intensity (PBM fluorescence) in presence of ETS1, normalised to RUNX1-only experiment (arbitrary fluorescence units); higher = stronger binding; conditions: RUNX1 concentration 2 nM; ETS1 concentration 25 nM
Method: (§1)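 Cooperative gcPBM on 36-bp genomic probes with neighbouring ETS1 and RUNX1 sites. Recombinant human RUNX1 (2 nM) was incubated alone or with ETS1 (25 nM) and detected with anti-RUNX1 antibody plus Alexa488 secondary. Values are medians over 4 replicate spots; the RUNX1+ETS1 data were normalised to the RUNX1-only data. The probes sit in constant array flanks that are not printed.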

[4] = molecular target: RUNX1 (UniProt Q01196); experiment: RUNX1 binding intensity (PBM fluorescence), RUNX1 alone (arbitrary fluorescence units); higher = stronger binding; conditions: RUNX1 concentration 2 nM; ETS1 concentration 0 nM
Method: as §1
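Wherever RUNX1 binding intensity (PBM fluorescence) in presence of ETS1, normalised to RUNX1-only experiment is given: Full-length recombinant human ETS1 or RUNX1 bound to double-stranded 36-bp genomic probes on microarrays, detected by protein-specific primary antibody and Alexa488 secondary, spot fluorescence as median of four replicate spots.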
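Wherever RUNX1 binding intensity (PBM fluorescence), RUNX1 alone is given: Full-length recombinant human RUNX1 bound to double-stranded 36-bp genomic probes on a high-density microarray, scored as Alexa488 fluorescence per spot via anti-RUNX1 antibody, median of four replicate spots.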

Chain of RUNX1 (Q01196 whole entry): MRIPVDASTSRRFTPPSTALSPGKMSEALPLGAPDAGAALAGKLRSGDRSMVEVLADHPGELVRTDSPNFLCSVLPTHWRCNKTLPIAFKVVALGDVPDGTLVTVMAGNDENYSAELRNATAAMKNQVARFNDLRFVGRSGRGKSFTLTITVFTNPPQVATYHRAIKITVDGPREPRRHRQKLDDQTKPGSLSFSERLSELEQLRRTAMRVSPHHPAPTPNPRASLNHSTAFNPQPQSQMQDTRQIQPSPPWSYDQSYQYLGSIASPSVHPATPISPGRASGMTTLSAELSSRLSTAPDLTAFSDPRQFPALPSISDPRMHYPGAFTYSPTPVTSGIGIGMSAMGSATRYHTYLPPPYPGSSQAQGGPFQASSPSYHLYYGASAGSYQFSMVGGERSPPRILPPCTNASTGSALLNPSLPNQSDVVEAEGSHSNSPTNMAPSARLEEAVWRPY

Sequence | ETS1 binding intensity [1] | ETS1 binding intensity [2] | RUNX1 binding intensity [3] | RUNX1 binding intensity [4]
AACAAACAGTAGGCAGGAAGTGGTTAAACCGAAAGG | 8580 | 28900 | 3590 | –
GTTTCCACTTCCTGCTGTGCAGCAGTACCACCAAGA | 1000 | 1030 | 2800 | –
TAGCATGTGAGCTTCCTGTGGGTTTGTGCAGCCCCA | 616 | 654 | 1440 | –
AGCTTGCGCAGGAAGTCTGCGGCAGGAGGGCGTCCT | 1920 | 2760 | 908 | 687
TGGAAGGCCGGAAAAGGTTTACCACCACACTCCGGT | 1850 | 3690 | 1320 | –
GCAGAGAGGAAGTGTGGGGGTGGAGGAGGCCGCAGA | 681 | 973 | 1000 | –
GCCCACCCGCTTCCGGTTGTGGGCCCCGCCCGCCGA | 5540 | 7350 | 7040 | –
GAGGACGCGGAAGTCCTTCTTGCGGGGCGGAGCTAG | 891 | 840 | 890 | –
CCCCTCACTTCCCTCAACCCTTCCCACAAACTGGGA | 597 | 571 | 2350 | –
AGGAGAAGGAAGAGGATGTTGAGGTTGGGGGAAACC | 1610 | 2530 | 882 | –
TATTGTGTACTTCCCCTTCATGTTGTGGTTGGCTTT | 449 | 619 | 1560 | –
TATGTCTGACTTCCGCTCGTGGTTTCCATCTTAGCC | 2870 | 5230 | 2850 | –
CCATCCAGGAAGCTTATGGTGCGACCGCAGTGTGCC | 508 | 1880 | 1160 | –
TAAGTGAATTTCCTGCCCGCCTCCGCCCACAGCGTA | 775 | 744 | 1790 | –
TCAGCTGACACAGGAAGTGGTAAAGCTATTATCTGT | 9480 | 16400 | 2730 | –
CCTGGGGGGCCGGAAGCCCCGCTGCGGCCCCAGCCC | 3060 | 2480 | 1130 | –
GACTCCATTTCCCGTCGGCTCGCGGTGGGAGCGCCG | 417 | 453 | 1900 | –
CCTGCCTGACCGGAAGTGCCCGCAACCCCACCGACC | 20600 | 32600 | 2870 | –
GCGGAGGCGGAAGTCGTGCTGCTGCTGACCACGGCT | 2560 | 3170 | 1370 | –
CTCTGAACTTCCTCTCTTTTAACCACAACTTACTAC | 549 | 1420 | 14100 | –

Sequence | ETS1 binding intensity [1] | ETS1 binding intensity [2] | RUNX1 binding intensity [3] | RUNX1 binding intensity [4]
CCCTCAGCGGAAGTGGAAGCTGTGGTTTCCAAAGGC | 4750 | 17000 | 3570 | –
TGCCACATCCTGCCCCTCCCCAGGTCTAACCACCAA | 696 | 754 | 3360 | –
GGGCGGGTGAGACCAGGATGTGGGTTCCCCCACCTT | 1880 | 3540 | 1120 | –
TGCGCGCCGGCTTCCGCTGCGGCCAGTCGGGCGGCG | 668 | 635 | 1240 | –
GCAACTGAACAGGAAACTAAAAAACCACAACACTTA | 1400 | 15600 | 7890 | –
ACAAGGAGGAAAAGGAAATGAACCACGAATAGCAAA | 1220 | 1160 | 948 | –
CCACCCACTTCCTGCCCTAGCTAGTGTGGTATTTTT | 1050 | 1640 | 7970 | –
ATCAAACCCCAGGATATGTTGGTTTTGTAGGTTGTC | 562 | 524 | 629 | –
GTTGCCCCACTTCCTGCCAGTGGTTTTTGGTTGGCC | 2660 | 4220 | 4040 | –
AACAGCTTCCGGCACGGGGGCTGTGGTTGTGTTGGA | 670 | 1130 | 1530 | –
GCCGCGAGTTCCGCCGGGTGGACCACAAATCCCGAG | 373 | 451 | 904 | –
CTAAACCGGAAGCCGCCCCTCTGACCGCTCTAAAAC | 5350 | 5990 | 2010 | –
CGATGCTTCCGGCCTCCTATTGGGTGGTTTCTTGGC | 895 | 1050 | 2040 | –
AGTCTAACCAACAAAGGATGTGGTAGGTAAAAGGTT | 1250 | 2640 | 959 | –
GAGTTCTAGACTACAGGATGTGGTTAGAAGAAAAGA | 4670 | 56900 | 4800 | –
ACAGGAAGAGATATTATATCTCCCTGCGGTTGGTTT | 583 | 2430 | 779 | –
TGCAATCAGGAAGCCTGCCCCTCTAGAACCACAAAA | 540 | 1210 | 892 | –
AACAAAGAGAGAGGAAGTGGGTTGGGCGGGGGGGGT | 1880 | 1990 | 1040 | –
TTGGCTTTGTGTTTCCGCGGTGTTGGTAGAGTCTCG | 418 | 482 | 980 | –

Source: the supplement of paper PMC10681739
